Measured values from PubChem BioAssay AID463173 (ICCB-Longwood Screening Facility, Harvard Medical School, 2010).
About 4,300 (8.3%) of roughly 52,000 compounds were called active. The sample holds actives, similar compounds and a random draw of the others, so the mix is not that of the screen. Values without a mark were called inactive. No stated cut-off is given here; in the data, active means survival mostly below about 52% (no sharp cut-off); inactive means mostly above about 56%.

tested on: DeltatarO mutant; assay: growth inhibition of S. aureus wild type versus tarO mutant, primary screen, teichoic acid synthesis inhibitors, RN4220, OD600 (AID 463173); conditions: OD600, 18 h, active compounds read low, screened at 18.75 µg/mL (by protocol)

Structure (SMILES)	survival
Cc1ccc2c(c1)N(CC(=O)OCC(=O)NCc1ccccc1)C(=O)CO2	81%
CCc1ccc(-c2cn3c(n2)sc2cc(C(=O)NCC(C)c4ccccc4)ccc23)cc1 (stereo unspecified)	69%
CC1CCCCN1C(=O)c1cc(-c2ccccc2)on1 (stereo unspecified)	88%
COc1ccc(-n2c(CNc3ccccc3Cl)nnc2SCC(N)=O)cc1	86%
CCNC(=O)Nc1ccc2nc(C)n(Cc3cccc(Cl)c3)c(=O)c2c1	104%
CC(C)(C)C1CCc2oc3ccc(NS(=O)(=O)c4ccc(C(=O)O)cc4)cc3c2C1 (stereo unspecified)	16% (active)
Cc1cc(NS(=O)(=O)c2ccc(NC(=O)COc3ccccc3Br)cc2)no1	67%
Cc1ccc2[nH]c(=O)c(CN(Cc3ccccc3)C(=O)c3ccco3)cc2c1	103%
CCOC(=O)c1cc(-c2ccccc2)n(CCC(=O)NCCc2ccccc2)c1C	0% (active)
Cc1cccc(C(=O)Nc2nnc(S(=O)(=O)N(C)Cc3ccco3)s2)c1	25% (active)
Cc1oc(-c2ccccc2Cl)nc1CS(=O)CC(=O)NCc1ccccc1Cl (stereo unspecified)	54%
CC(=O)c1cc(-c2ccc(F)cc2)n(CCC(=O)Nc2nc3ccc(C)cc3s2)c1C	69%
COCC(=O)N1CCC(n2nnc3cc(F)ccc32)CC1	53%
COc1ccc(NC(=O)Cn2nnc(C(=O)Nc3ccc(C)c(F)c3)c2N)cc1Cl	118%
OCCN(Cc1ccccc1)Cc1ccccc1O	102%
COc1ccc(C(=O)NCc2ccc3c(c2)CCN3C(=O)c2ccccc2)cc1	84%

Structure (SMILES)	survival
CCC(=O)N1c2ccccc2CC1C(=O)NCCc1cc(OC)c(OC)c(OC)c1 (stereo unspecified)	129%
CCOc1cc(C2Nc3ccccc3-c3nnc(SCc4ccccc4)nc3O2)ccc1OC (stereo unspecified)	45% (active)
CCc1ccc(C2CC(=O)N(c3cccc(C(F)(F)F)c3)C3=C2C(=O)OC3)cc1 (stereo unspecified)	57% (active)
COc1ccc(CN(C(=O)Cc2coc3ccc(C)cc23)C2CCS(=O)(=O)C2)cc1 (stereo unspecified)	67%
NC(=O)c1ccccc1NC(=O)Cn1nc(Cc2cccnc2)c2ccccc2c1=O	71%
CCCCn1c(NCc2ccc(N(C)C)cc2)nc2ccccc21	52%
CCCCNC(=O)c1cnn2c(C)c(Cc3c(C)cc(C)cc3C)c(C)nc12	102%
COc1ccc(OC)c(NC(=O)C(C)n2c(=O)cc(C)c3c(C)nn(-c4ccccc4)c32)c1 (stereo unspecified)	94%
O=C(NCCc1ccc(Cl)cc1)c1ccc2c(c1)N(Cc1cccc(Cl)c1)C(=O)c1ccccc1S2(=O)=O	117%
CCCOC(=O)c1ccc(Cn2nnc3sc4c(c3c2=O)CCC(C)C4)cc1 (stereo unspecified)	79%
CCC(C)c1ccc(NC(=O)C2CCCN(c3ncccn3)C2)cc1 (stereo unspecified)	81%
COC(=O)c1cc2sc(C)cc2n1CC(=O)Nc1ccc(C)c(C)c1	64%
COc1cc([N+](=O)[O-])ccc1NC(=O)N1CCC2(CC1)Nc1cc(F)ccc1-n1cccc12	46% (active)
CC1=Nc2cc(C(=O)NC3CCC(C)CC3)ccc2Sc2c(C)ccc(C)c21 (stereo unspecified)	73%
Cc1ccc(NC(=O)CCNS(=O)(=O)c2cccc3nonc23)cc1Cl	39% (active)
